# Measured values as given in the supplement of paper PMC12819154, “High-throughput peptide-centric local stability assay extends protein–ligand identification to membrane proteins, tissues and bacteria” (Nature Structural & Molecular Biology, 2025).
# Compound: Nc1ncnc2c1ncn2[C@@H]1O[C@H](COP(=O)(O)OP(=O)(O)OP(=O)(O)O)[C@@H](O)[C@H]1O [adenosine 5'-triphosphate]
# Assay: log2 fold change of tryptic peptide abundance, ligand vs vehicle (limited proteolysis) (log2 ratio); higher = more trypsin-susceptible (destabilized)
# Conditions: ligand concentration: 5 mM; sample: E. coli desalted lysate; replicate design: treated before aliquoting
# Experimental: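 HT-PELSA: desalted E. coli K-12 BW25113 lysate (with 12 mM MgCl2) incubated with 5 mM ATP (pH 7) or water for 30 min at 25 C, then a 4 min trypsin pulse at 22 C. Peptides were quantified by DIA-MS (4 replicates). Value is the peptide log2 fold change (treated/control); negative = stabilized. Scale: negative = ligand-stabilized region.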
# 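Also: lysate desalted by size exclusion to strip endogenous ATP, peptide intensities built from DIA-NN precursor signals, and peptides missing any value discarded before comparison.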
# UniProt P14175, sequence (P14175 whole entry): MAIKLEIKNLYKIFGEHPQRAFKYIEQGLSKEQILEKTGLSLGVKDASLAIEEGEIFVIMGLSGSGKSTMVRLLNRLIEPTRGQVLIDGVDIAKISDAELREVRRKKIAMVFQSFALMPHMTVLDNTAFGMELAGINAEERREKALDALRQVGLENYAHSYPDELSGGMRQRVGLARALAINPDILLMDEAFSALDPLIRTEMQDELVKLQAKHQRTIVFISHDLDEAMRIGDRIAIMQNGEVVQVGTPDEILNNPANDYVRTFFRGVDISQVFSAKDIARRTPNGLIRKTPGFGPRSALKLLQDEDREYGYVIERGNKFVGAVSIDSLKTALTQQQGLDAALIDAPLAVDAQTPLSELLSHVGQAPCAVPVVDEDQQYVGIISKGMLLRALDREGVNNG
# UniProt P76010, sequence (P76010 whole entry): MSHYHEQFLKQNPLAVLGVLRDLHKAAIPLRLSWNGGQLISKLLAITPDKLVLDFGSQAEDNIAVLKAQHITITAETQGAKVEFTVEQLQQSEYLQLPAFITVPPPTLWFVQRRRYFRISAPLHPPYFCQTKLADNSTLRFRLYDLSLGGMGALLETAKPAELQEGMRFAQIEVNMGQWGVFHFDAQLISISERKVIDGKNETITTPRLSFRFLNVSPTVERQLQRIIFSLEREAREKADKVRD
# UniProt P00393, sequence (P00393 whole entry): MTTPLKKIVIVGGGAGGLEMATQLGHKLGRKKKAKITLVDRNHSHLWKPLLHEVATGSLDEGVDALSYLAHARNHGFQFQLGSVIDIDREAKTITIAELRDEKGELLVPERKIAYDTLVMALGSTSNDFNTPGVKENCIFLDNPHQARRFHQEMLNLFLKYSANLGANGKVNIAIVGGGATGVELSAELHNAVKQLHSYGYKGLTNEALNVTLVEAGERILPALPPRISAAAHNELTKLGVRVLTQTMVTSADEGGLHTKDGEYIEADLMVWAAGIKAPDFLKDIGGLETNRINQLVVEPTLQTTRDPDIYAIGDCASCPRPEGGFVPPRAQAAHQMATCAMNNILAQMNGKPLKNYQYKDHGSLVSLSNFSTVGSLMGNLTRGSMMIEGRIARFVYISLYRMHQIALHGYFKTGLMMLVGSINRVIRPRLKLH
# UniProt P21865, sequence (P21865 whole entry): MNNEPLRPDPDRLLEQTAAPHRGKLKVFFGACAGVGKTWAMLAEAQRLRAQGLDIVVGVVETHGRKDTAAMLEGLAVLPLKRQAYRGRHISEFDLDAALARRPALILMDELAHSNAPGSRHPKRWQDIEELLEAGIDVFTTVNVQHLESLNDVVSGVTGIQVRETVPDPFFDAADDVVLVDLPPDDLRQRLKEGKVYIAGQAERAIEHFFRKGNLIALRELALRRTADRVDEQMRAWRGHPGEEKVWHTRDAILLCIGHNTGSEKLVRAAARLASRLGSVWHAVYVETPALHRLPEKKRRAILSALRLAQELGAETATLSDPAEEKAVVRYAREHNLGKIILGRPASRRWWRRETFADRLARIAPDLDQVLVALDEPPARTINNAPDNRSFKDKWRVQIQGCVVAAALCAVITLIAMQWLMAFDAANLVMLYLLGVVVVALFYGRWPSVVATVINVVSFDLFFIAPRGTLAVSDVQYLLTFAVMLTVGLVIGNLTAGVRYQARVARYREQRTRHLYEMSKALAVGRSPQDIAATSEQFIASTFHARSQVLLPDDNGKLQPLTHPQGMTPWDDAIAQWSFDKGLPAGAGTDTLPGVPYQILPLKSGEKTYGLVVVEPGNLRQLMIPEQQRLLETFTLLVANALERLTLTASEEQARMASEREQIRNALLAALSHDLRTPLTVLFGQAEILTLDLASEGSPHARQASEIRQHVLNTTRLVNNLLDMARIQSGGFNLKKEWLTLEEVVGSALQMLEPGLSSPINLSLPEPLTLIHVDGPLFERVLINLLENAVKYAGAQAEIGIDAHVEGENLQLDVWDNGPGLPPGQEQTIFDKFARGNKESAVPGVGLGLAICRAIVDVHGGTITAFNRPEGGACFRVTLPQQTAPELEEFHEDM
# UniProt P56579, sequence (P56579 whole entry): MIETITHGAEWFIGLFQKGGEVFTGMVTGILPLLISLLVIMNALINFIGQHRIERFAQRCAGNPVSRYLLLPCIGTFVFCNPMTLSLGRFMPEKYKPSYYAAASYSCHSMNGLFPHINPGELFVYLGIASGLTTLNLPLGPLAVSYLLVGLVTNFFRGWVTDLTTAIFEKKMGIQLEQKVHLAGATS
# UniProt P24200, sequence (P24200 whole entry): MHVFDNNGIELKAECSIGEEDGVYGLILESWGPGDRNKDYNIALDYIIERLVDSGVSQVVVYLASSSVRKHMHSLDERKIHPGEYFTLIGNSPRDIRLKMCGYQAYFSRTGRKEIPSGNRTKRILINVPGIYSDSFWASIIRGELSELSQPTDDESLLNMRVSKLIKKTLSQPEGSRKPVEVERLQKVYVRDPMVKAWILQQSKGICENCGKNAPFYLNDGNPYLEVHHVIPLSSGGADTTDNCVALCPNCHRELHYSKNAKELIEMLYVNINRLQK
# UniProt P27833, sequence (P27833 whole entry): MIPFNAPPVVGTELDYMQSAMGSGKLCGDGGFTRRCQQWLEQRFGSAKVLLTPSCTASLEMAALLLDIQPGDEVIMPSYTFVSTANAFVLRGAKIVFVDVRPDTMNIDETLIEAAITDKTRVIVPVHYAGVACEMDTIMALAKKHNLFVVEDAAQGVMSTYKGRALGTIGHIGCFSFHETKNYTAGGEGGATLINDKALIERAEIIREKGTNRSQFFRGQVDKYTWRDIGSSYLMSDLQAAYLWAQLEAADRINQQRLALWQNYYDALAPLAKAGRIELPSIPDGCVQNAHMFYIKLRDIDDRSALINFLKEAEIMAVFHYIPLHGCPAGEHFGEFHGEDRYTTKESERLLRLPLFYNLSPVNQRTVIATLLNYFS
# UniProt P08179, sequence (P08179 whole entry): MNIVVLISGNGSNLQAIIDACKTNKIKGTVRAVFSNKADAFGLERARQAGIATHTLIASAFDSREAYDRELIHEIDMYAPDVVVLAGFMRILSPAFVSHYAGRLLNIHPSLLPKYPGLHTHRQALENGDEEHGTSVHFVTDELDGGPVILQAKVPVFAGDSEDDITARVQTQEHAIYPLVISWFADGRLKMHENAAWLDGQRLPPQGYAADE
# UniProt P27241, sequence (P27241 whole entry): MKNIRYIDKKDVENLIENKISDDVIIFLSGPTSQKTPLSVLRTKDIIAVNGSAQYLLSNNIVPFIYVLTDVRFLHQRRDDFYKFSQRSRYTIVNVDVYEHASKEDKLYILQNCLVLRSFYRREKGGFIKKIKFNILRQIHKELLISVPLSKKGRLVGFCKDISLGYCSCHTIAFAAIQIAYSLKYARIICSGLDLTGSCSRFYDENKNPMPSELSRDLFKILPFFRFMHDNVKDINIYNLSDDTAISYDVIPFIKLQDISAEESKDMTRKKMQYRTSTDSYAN
# UniProt P22634, sequence (P22634 whole entry): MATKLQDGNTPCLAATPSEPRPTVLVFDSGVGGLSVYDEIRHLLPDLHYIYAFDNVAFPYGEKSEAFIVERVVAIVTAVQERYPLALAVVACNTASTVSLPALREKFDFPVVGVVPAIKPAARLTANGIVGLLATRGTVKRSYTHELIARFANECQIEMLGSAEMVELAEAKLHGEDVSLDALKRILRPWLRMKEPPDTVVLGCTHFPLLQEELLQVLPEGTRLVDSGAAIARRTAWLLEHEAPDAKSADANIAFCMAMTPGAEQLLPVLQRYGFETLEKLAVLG
# UniProt P24173, sequence (P24173 whole entry): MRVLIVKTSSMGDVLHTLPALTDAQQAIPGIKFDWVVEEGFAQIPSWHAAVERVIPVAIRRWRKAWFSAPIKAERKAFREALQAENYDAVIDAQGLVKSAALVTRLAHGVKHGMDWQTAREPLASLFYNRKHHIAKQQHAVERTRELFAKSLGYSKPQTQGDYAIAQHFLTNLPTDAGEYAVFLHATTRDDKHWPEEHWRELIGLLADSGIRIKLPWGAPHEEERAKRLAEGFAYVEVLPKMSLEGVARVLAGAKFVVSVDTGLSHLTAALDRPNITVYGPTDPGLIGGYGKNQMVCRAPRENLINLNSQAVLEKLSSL
# UniProt P39274, sequence (P39274 whole entry): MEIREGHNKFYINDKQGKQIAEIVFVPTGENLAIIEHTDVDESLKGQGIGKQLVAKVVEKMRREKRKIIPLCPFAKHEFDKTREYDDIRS
# UniProt P39280, sequence (P39280 whole entry): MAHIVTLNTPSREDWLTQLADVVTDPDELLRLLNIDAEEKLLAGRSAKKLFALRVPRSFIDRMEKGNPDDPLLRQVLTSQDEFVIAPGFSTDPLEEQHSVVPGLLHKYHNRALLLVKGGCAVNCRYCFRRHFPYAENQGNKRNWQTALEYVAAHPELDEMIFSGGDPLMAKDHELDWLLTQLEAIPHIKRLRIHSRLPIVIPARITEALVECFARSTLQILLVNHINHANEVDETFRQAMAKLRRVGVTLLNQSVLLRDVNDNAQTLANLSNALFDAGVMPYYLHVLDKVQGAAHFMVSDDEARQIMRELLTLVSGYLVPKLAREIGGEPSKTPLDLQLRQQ
# UniProt P25535, sequence (P25535 whole entry): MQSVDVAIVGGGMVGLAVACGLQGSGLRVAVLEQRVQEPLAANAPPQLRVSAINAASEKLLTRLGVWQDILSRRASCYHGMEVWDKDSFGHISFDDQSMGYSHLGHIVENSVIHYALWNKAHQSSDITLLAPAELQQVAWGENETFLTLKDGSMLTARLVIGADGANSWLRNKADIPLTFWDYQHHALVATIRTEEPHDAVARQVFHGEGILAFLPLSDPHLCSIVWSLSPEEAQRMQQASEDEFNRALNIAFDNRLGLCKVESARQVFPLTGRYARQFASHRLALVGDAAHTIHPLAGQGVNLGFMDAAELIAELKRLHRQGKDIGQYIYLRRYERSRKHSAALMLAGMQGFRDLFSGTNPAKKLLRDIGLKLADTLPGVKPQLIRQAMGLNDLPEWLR
# UniProt P42589, sequence (P42589 whole entry): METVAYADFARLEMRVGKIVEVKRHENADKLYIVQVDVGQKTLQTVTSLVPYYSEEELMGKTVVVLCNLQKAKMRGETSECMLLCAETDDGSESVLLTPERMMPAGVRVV
row,Target,log2 fold change
1,"UniProt P37005 (peptide sequence: IVDSQAHLEPATR, peptide start residue: 33)",-0.548
2,"UniProt P24200 (peptide sequence: TLSQPEGSR, peptide start residue: 169)",-0.499
3,"UniProt P24173 (peptide sequence: IKLPWGAPHEEER, peptide start residue: 213)",-0.445
4,"UniProt P0ACP7 (peptide sequence: TRFVAEETR, peptide start residue: 25)",1.38
5,"UniProt P39280 (peptide sequence: IHSRLPIVIPAR, peptide start residue: 193)",1.51
6,"UniProt P42630 (peptide sequence: ITAWKGQEELLSK, peptide start residue: 129)",0.565
7,"UniProt P76010 (peptide sequence: FLNVSPTVER, peptide start residue: 213)",-1.34
8,"UniProt P37624 (peptide sequence: LFHIPEAEIPAR, peptide start residue: 376)",-1.74
9,"UniProt P14175 (peptide sequence: YIEQGLSK, peptide start residue: 24)",1.4
10,"UniProt P21693 (peptide sequence: ELADQVAGELRR, peptide start residue: 82)",-1.53
11,"UniProt P27241 (peptide sequence: YTIVNVDVYEHASKEDK, peptide start residue: 90)",-0.487
12,"UniProt P37773 (peptide sequence: IIAVLEPRSNTMK, peptide start residue: 354)",1.55
13,"UniProt P22634 (peptide sequence: LVDSGAAIAR, peptide start residue: 224)",0.312
14,"UniProt P36566 (peptide sequence: TLSPDYPR, peptide start residue: 179)",-1.28
15,"UniProt P37774 (peptide sequence: TMVIVTHEMSFAR, peptide start residue: 196)",1.7
16,"UniProt P0AC00 (peptide sequence: RYYGGLVEY, peptide start residue: 332)",-0.478
17,"UniProt P39274 (peptide sequence: FYINDKQGK, peptide start residue: 10)",0.423
18,"UniProt P11454 (peptide sequence: IELGEIDR, peptide start residue: 867)",-1.19
19,"UniProt P00579 (peptide sequence: EPTPEELAER, peptide start residue: 477)",0.829
20,"UniProt P08179 (peptide sequence: MHENAAWLDGQR, peptide start residue: 191)",-0.588

row,Target,log2 fold change
1,"UniProt P16691 (peptide sequence: VGFNANLRDPNMR, peptide start residue: 36)",-0.259
2,"UniProt P25535 (peptide sequence: LADTLPGVKPQLIR, peptide start residue: 374)",0.527
3,"UniProt P42589 (peptide sequence: TVVVLCNLQK, peptide start residue: 62)",-0.415
4,"UniProt P56579 (peptide sequence: MGIQLEQK, peptide start residue: 172)",0.509
5,"UniProt P00393 (peptide sequence: ISAAAHNELTK, peptide start residue: 228)",-0.559
6,"UniProt P76014 (peptide sequence: EIGDADHGLNMNR, peptide start residue: 32)",-2.08
7,"UniProt P76594 (peptide sequence: SEVQGVMLYLR, peptide start residue: 533)",-2.33
8,"UniProt P24188 (peptide sequence: NHYEYEVGHFENALEIPADTFR, peptide start residue: 157)",0.32
9,"UniProt P09030 (peptide sequence: CSFLPEER, peptide start residue: 177)",-1.54
10,"UniProt P27833 (peptide sequence: LCGDGGFTR, peptide start residue: 26)",-0.494
11,"UniProt P0CB39 (peptide sequence: QYYMNQQR, peptide start residue: 350)",-0.737
12,"UniProt P0AD19 (peptide sequence: GLAMGTASHALGTAR, peptide start residue: 178)",-0.978
13,"UniProt P04995 (peptide sequence: TDLGDNAAVPVK, peptide start residue: 288)",0.472
14,"UniProt P0ADP0 (peptide sequence: EALTFVQNYHPALR, peptide start residue: 34)",0.493
15,"UniProt P77433 (peptide sequence: GEFLNNVAQALGRPLR, peptide start residue: 5)",0.243
16,"UniProt P55734 (peptide sequence: LRHEQIIFHCQAGKR, peptide start residue: 55)",0.948
17,"UniProt P21865 (peptide sequence: AIEHFFR, peptide start residue: 205)",0.436
18,"UniProt P77552 (peptide sequence: AENTVVTGAGWLK, peptide start residue: 41)",0.332
19,"UniProt P37765 (peptide sequence: EIESIIEAGRVSVDGK, peptide start residue: 19)",0.997
